Reference: PubChem BioAssay (NCATS)
Inconclusive results are not listed. The source made the active and inactive calls. The call rests on the fitted dose curve; in most records, active means well fitted curve in the direction sought with a large enough effect; inconclusive means small, poorly fitted or top-dose-only effect, or another doubt; inactive means no such curve, though single readings can be large or run the other way.

Assay: qHTS for differential inhibitors of proliferation of Plasmodium falciparum line W2 (AID 1883);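 further: parasites grown with compound for 72 h before lysis and staining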;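 on activity change, negative = inhibition: 0% = vehicle wells and -100% = control inhibitor wells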
Conditions: Potency: Plasmodium falciparum W2 proliferation inhibition; series mostly up to 28.7 µM; activity change, negative = inhibition: at the top concentration
Potency means the concentration at half of the fitted maximal effect.

Structure (SMILES)	activity change, negative = inhibition	Potency
N[C@@H](Cc1c[nH]c2ccc(O)cc12)C(=O)O	-10.3% (inactive)	
CCOC(=O)Nc1ccc(NCc2ccc(F)cc2)nc1N		2 µM (active)
COc1cc2nc(N3CCN(C(=O)c4ccco4)CC3)nc(N)c2cc1OC		5.01 µM (active)
CN1CCC(=C2c3ccccc3C=Cc3ccccc32)CC1		2.82 µM (active)
Nc1c2c(nc3ccccc13)CCCC2		5.62 µM (active)
Fc1ccc([C@@H]2CCNC[C@H]2COc2ccc3c(c2)OCO3)cc1		3.55 µM (active)
CCC1(C)CC(=O)NC1=O (configuration not stated)	-15.1% (inactive)	
CC(C)NCC(O)COc1ccc(CCOCC2CC2)cc1 (configuration not stated)		7.08 µM (active)
CN(C)c1nc(N(C)C)nc(N(C)C)n1	-4.61% (inactive)	
NCCS(=O)(=O)O	1.25% (inactive)	
CN(C)CCC=C1c2ccccc2C=Cc2ccccc21		5.01 µM (active)
Cn1c(=O)c2c(ncn2C)n(C)c1=O	4.47% (inactive)	
CCC1(c2ccccc2)C(=O)NCNC1=O	-13.7% (inactive)	
COc1ccc2[nH]cc(CCNC(C)=O)c2c1	-5.64% (inactive)	
CCCNCC(O)COc1ccccc1C(=O)CCc1ccccc1 (configuration not stated)		0.316 µM (active)

Structure (SMILES)	activity change, negative = inhibition	Potency
CN1CCC(=C2c3ccccc3CC(=O)c3sccc32)CC1		0.891 µM (active)
O=C(c1ccc(F)cc1)C1CCN(CCn2c(=O)[nH]c3ccccc3c2=O)CC1		1.58 µM (active)
CN1CCN(CCCN2c3ccccc3Sc3ccc(Cl)cc32)CC1		4.47 µM (active)
CC[N+](CC)(CC)CCOc1cccc(OCC[N+](CC)(CC)CC)c1OCC[N+](CC)(CC)CC	0.541% (inactive)	
O=C1N(c2ccccc2)c2ccccc2C1(Cc1ccncc1)Cc1ccncc1		10 µM (active)
NC(=O)OCC(COC(N)=O)c1ccccc1	-23.5% (inactive)	
Nc1nc2c(ncn2COC(CO)CO)c(=O)[nH]1	-9.65% (inactive)	
CC(CCc1ccc(O)cc1)NCCc1ccc(O)c(O)c1 (configuration not stated)		10 µM (active)
COc1ccccc1N1CCN(CC(O)COc2cccc3ccccc23)CC1 (configuration not stated)		10 µM (active)
Cn1c(=O)c2[nH]cnc2n(C)c1=O	-6.28% (inactive)	
NCCc1cnc[nH]1	-8.02% (inactive)	
COc1cc2nc(N3CCN(C(=O)C4COc5ccccc5O4)CC3)nc(N)c2cc1OC (configuration not stated)		1.12 µM (active)
CN(C)CCOC(c1ccccc1)c1ccccc1		1 µM (active)
NC12CC3CC(CC(C3)C1)C2		6.31 µM (active)
Cn1cnc2c1c(=O)[nH]c(=O)n2C	-0.605% (inactive)	

Assay: qHTS for differential inhibitors of proliferation of Plasmodium falciparum line HB3 (AID 1886);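 further: parasites grown with compound for 72 h before SYBR Green readout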;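 on activity change, negative = inhibition: plate controls were vehicle for no effect and reference inhibitor for full effect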
Conditions: Potency: Plasmodium falciparum HB3 proliferation inhibition; series mostly up to 28.7 µM; activity change, negative = inhibition: at the top concentration

Structure (SMILES)	activity change, negative = inhibition	Potency
N[C@@H](Cc1c[nH]c2ccc(O)cc12)C(=O)O	1.17% (inactive)	
CCOC(=O)Nc1ccc(NCc2ccc(F)cc2)nc1N		2.82 µM (active)
COc1cc2nc(N3CCN(C(=O)c4ccco4)CC3)nc(N)c2cc1OC		10 µM (active)
CN1CCC(=C2c3ccccc3C=Cc3ccccc32)CC1		11.2 µM (active)
Nc1c2c(nc3ccccc13)CCCC2		12.6 µM (active)
Fc1ccc([C@@H]2CCNC[C@H]2COc2ccc3c(c2)OCO3)cc1		7.08 µM (active)
O=C1c2c(O)ccc(O)c2C(=O)c2c(NCCNCCO)ccc(NCCNCCO)c21		0.708 µM (active)
CCC1(C)CC(=O)NC1=O (configuration not stated)	-0.293% (inactive)	
CC(C)NCC(O)COc1ccc(CCOCC2CC2)cc1 (configuration not stated)	-3.32% (inactive)	
CN(C)c1nc(N(C)C)nc(N(C)C)n1	6.48% (inactive)	
NCCS(=O)(=O)O	2.18% (inactive)	
CN(C)CCC=C1c2ccccc2C=Cc2ccccc21		12.6 µM (active)
Cn1c(=O)c2c(ncn2C)n(C)c1=O	-4.37% (inactive)	
CCC1(c2ccccc2)C(=O)NCNC1=O	-8.14% (inactive)	
COc1ccc2[nH]cc(CCNC(C)=O)c2c1	2.67% (inactive)	
CCCNCC(O)COc1ccccc1C(=O)CCc1ccccc1 (configuration not stated)		1 µM (active)

Structure (SMILES)	activity change, negative = inhibition	Potency
CN1CCC(=C2c3ccccc3CC(=O)c3sccc32)CC1		10 µM (active)
O=C(c1ccc(F)cc1)C1CCN(CCn2c(=O)[nH]c3ccccc3c2=O)CC1		3.98 µM (active)
CN1CCN(CCCN2c3ccccc3Sc3ccc(Cl)cc32)CC1		12.6 µM (active)
CC[N+](CC)(CC)CCOc1cccc(OCC[N+](CC)(CC)CC)c1OCC[N+](CC)(CC)CC	-4.37% (inactive)	
O=C1N(c2ccccc2)c2ccccc2C1(Cc1ccncc1)Cc1ccncc1		11.2 µM (active)
NC(=O)OCC(COC(N)=O)c1ccccc1	0.81% (inactive)	
Nc1nc2c(ncn2COC(CO)CO)c(=O)[nH]1	-15.4% (inactive)	
CC(CCc1ccc(O)cc1)NCCc1ccc(O)c(O)c1 (configuration not stated)		12.6 µM (active)
COc1ccccc1N1CCN(CC(O)COc2cccc3ccccc23)CC1 (configuration not stated)		12.6 µM (active)
Cn1c(=O)c2[nH]cnc2n(C)c1=O	-4.02% (inactive)	
NCCc1cnc[nH]1	-4.68% (inactive)	
COc1cc2nc(N3CCN(C(=O)C4COc5ccccc5O4)CC3)nc(N)c2cc1OC (configuration not stated)		2.82 µM (active)
CN(C)CCOC(c1ccccc1)c1ccccc1	-16.3% (inactive)	
NC12CC3CC(CC(C3)C1)C2	-16.6% (inactive)	
Cn1cnc2c1c(=O)[nH]c(=O)n2C	-6.73% (inactive)	
